The source of these data is PubChem BioAssay AID950 (NMMLSC, 2007).

The term inhibition denotes the relative decrease from the control value, in per cent.

Each structure is given as a SMILES string. The whole screen tested about 190,000 compounds, of which about 120 (0.063%) were called active. For the sample, actives were picked, then their nearest neighbours and some compounds at random. Values without a mark were called inactive. Cut-off read from the data, not from the text of the source: active = inhibition above about 40%; inconclusive = no clear call, values can overlap the other calls; inactive = below that.

Chain of Apoptosis regulator Bcl-2 (Homo sapiens) (P10415 whole entry, looked up): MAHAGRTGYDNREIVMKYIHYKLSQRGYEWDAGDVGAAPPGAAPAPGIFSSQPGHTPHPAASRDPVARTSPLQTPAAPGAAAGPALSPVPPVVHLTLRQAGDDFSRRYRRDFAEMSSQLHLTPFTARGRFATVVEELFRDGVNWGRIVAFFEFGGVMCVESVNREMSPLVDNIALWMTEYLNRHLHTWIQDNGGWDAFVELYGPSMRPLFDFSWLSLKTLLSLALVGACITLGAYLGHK

The assay has as its target Apoptosis regulator Bcl-2 (Homo sapiens) (UniProt P10415). Briefly: Bcl-2 and Bim peptide interaction disruptors – biochemical, multiplexed, human Bcl-2 family, primary screen (AID 950).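 Note: 0% = no compound wells with probe peptide and 100% = reference peptide inhibitor.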 To be noted: Bead-based flow cytometry, Bim peptide-Bcl-2 binding; at 10 µM; stronger effect = higher value.
With `CCN(CC(=O)NCc1cccs1)C(=O)c1ccccc1F`, the inhibition is 1%.
For `CCOc1ccc(-c2ccc(SCC(=O)N3CCOCC3)nn2)cc1` the value was -3%; for `Cc1ccc(-c2nc(C#N)c(NCCCn3ccnc3)o2)cc1`, -2%; for `Cc1cccc(-n2c(SCC(N)=O)nc3c(c2=O)C2(CCCCC2)Cc2ccccc2-3)c1`, 1%.
Consider `Cc1ccc(S(=O)(=O)NC2(C(F)(F)F)NC(=O)N(CCc3ccccc3)C2=O)cc1` (configuration not stated), for which the inhibition was -1%.
For `O=C(O)Cc1ccc(NCc2ccccc2Cl)cc1` the value was -3%.
As for `CSCc1cc(N2CCOCC2)nc(SCc2ccc(Cl)cc2Cl)n1`, the inhibition is -12%.
Turning to `CCc1ccc(C2N3CC4([N+](=O)[O-])CN2CC([N+](=O)[O-])(C3)C4(C)C)cc1` (configuration not stated), the inhibition was -9%.
For `Oc1ccc(/C=N/N(Cc2ccccc2)c2ccccc2)cc1` the value was -9%.
For `CCOc1ccc2c(=O)c(-c3ccc4c(c3)OCCCO4)c(C)oc2c1` the value was -3%; for `Cc1cc(C)cc(C(=O)N2CCN=C2SCc2ccc([N+](=O)[O-])cc2)c1`, -3%; for `Cn1cc(CCC(=O)N2CCCC(C(=O)c3ccc(C(C)(C)C)cc3)C2)cn1` (configuration not stated), -5%.
For `CSCc1cc(N(C)C)nc(SCc2ccc(Cl)cc2Cl)n1` the value was 76% (active); for `O=C(O)CS/C(=C\c1ccc(F)cc1)c1nc2ccccc2s1`, 7%; for `O=C(c1ccc(Br)o1)N(c1ccccn1)C1CCCCC1`, -16%.
For the molecule `C=CS(=O)c1sc(Cl)c(N2CCOCC2)c1[N+](=O)[O-]` (configuration not stated), the inhibition is 14%.
For `CC(C)=CCN1CCN(Cc2ccc(Oc3ncccn3)cc2)CC1CCO` (configuration not stated) the value was 1%; for `Cc1cccc(/C(N)=N/OC(=O)c2ccccc2Cl)c1`, -7%.
For `COc1ccc(NC(=S)Nc2ccc(S(N)(=O)=O)cc2)c(C)c1` the value was -4%; for `O=C(CN1CCN(c2ncccn2)CC1)Nc1ccccc1C(F)(F)F`, -2%; for `CCOC(=O)C1CCN(c2ncnc3c2c(-c2ccccc2)cn3-c2ccc(C)cc2)CC1`, -5%.
For `COc1ccccc1-n1ccnc1SCC(=O)NC(C)(C)C` the value was -11%; for `CN(NC(=O)C1CC(=O)N(c2ccccc2)C1)C1=NS(=O)(=O)c2ccccc21` (configuration not stated), -2%; for `COCCC(=O)Nc1ccc2c(c1)CN(C(=O)CCOC)CC2`, -4%.
With `Cc1ccc(Cl)cc1NC(=S)N(CCN(C)C)Cc1cccs1`, the inhibition is -4%.
For `COc1ccc(Br)cc1CN(C)CC(=O)Nc1cc([N+](=O)[O-])ccc1OC`, the inhibition was -9%.
For `COc1ccc(C(=O)C[n+]2ccc(N)c(C)c2C)cc1` the value was -1%; for `O=C(CSc1ccc(-c2ccc(F)cc2)nn1)Nc1ccc2c(c1)OCCO2`, -6%; for `COc1ccc(CN2CN(C3CCCC3)CSC2=S)cc1`, -4%.
In the case of `COc1cc(OC)c(C(=O)OC(C)C(=O)Nc2cc(C(F)(F)F)ccc2Cl)cc1OC` (configuration not stated), the inhibition is -3%.
In the case of `Nc1nnc(SCn2nnc3ccccc3c2=O)s1`, the inhibition was -5%.
For `CCN(CC)CCCNC(=O)Cn1cnc2sc(C)c(S(=O)(=O)N3CCN(c4ncccn4)CC3)c2c1=O` the value was -3%; for `CN(C)CCOCCOc1ccc(Cl)c2ccccc12`, -7%.
Take `CCOC(=O)Cn1nnnc1C`: the inhibition is -3%.
Take `CCCN(CCC)c1ccc(C(O)c2nnc(-c3ccccc3)o2)cc1` (configuration not stated): the inhibition was -5%.
For `COc1ccc(N2CCN(C(=S)Nc3ccc(S(N)(=O)=O)cc3)CC2)cc1` the value was -3%; for `CC(C)CNC(=S)NC(=O)c1ccc(Cl)cc1`, 0%; for `COc1cccc(NC(=O)CN(C)CC(=O)Nc2ccc3c(c2)CCC3)c1`, 0%.
For `Fc1cccc(CSc2nnc3ccc(-c4ccncc4)nn23)c1` the value was 3%; for `CCCNS(=O)(=O)c1ccc(CCC(=O)N2CCCC2)cc1`, -5%.
For `CC1CN(S(=O)(=O)c2ccc(C(=O)Nc3sccc3C(N)=O)cc2)CC(C)O1` (configuration not stated) the value was 1%; for `CCOC(=O)C1CCCN(C(=O)/C=C/c2ccc(OC)cc2)C1` (configuration not stated), -3%.
For the molecule `Cc1ccc(NC(=O)CCC(=O)N/N=C/c2ccco2)c(C)c1`, the inhibition was -6%.
For `CCO[C@@H]1OC(C(=O)NCc2nc3ccccc3[nH]2)=C[C@H](C2CCCCC2)[C@H]1CCCO` the value was -2%; for `COc1cc([N+](=O)[O-])ccc1NC(=S)N1CCN(c2ccccn2)CC1`, 0%.
Consider `COc1ccc(-c2csc(NC(=O)c3ccc(N4C(=O)CCC4=O)cc3)n2)cc1OC`, for which the inhibition was -4%.
With `CC1(C)OC(=O)C(=CSc2ccc(C(C)(C)C)cc2)C(=O)O1`, the inhibition was -3%.
For `Cc1nnc(N/N=C/C2CC=CCC2)[nH]c1=O` (configuration not stated) the value was 2%.
For `CCOc1ccc(NC(=S)N2CCCCCC2)cc1` the value was -6%; for `CCn1c(=O)cc(SCC(=O)NCCC2=CCCCC2)c2ccccc21`, 8%.
For `Cc1cc(C)cc(N(CC(=O)NCCSCc2ccco2)S(C)(=O)=O)c1` the value was -7%; for `Cc1ccc(NC(=O)N2CCSc3ccccc32)cc1`, -1%; for `O=C(CNCc1ccco1)Nc1cc(S(=O)(=O)N2CCOCC2)ccc1N1CCCC1`, -2%.
For `CCOCCCn1c(NN)nc2ccccc2c1=O`, the inhibition was -5%.
For `CN(CC(=O)Nc1ccccc1F)CC(=O)Nc1ccccc1Br` the value was -5%.
Regarding `CC1(C)CC(=O)C(C2c3ccccc3S(=O)(=O)c3ccccc32)C(=O)C1`, the inhibition was 0%.
For `CC(NC(=S)Nc1ccccc1)C1COc2ccccc2O1` (configuration not stated), the inhibition was -6%.
For `O=C(NNS(=O)(=O)c1ccc(F)cc1)c1cnccn1` the value was 0%; for `COc1ccc(C(CCN(Cc2ccc(OC)c(OC)c2)C(=O)CCl)c2ccccc2)cc1` (configuration not stated), -6%; for `Cc1cccc(NC(=S)NCc2ccc3[nH]c4c(c3c2)CCCC4)c1`, 2%.
For `CN1CCN(CC(=O)Nc2cccc([N+](=O)[O-])c2)CC1` the value was -1%; for `CC(=O)c1cc(C#N)c(N2CC(C)OC(C)C2)nc1C` (configuration not stated), -4%.
